From PubChem BioAssay AID2283312 (EPA ToxCast) come the findings set out here.

Molecules are shown by their SMILES. Results filed as inconclusive are left out. Activity calls are given as the source filed them. How the source made its calls: active means hit-call score of the fitted dose curve at least 0.9, where 1 is the maximum; inconclusive means response in the unintended direction; inactive means score below 0.9.

Sequence of rat Vasoactive Intestinal Peptide Receptor (VIP), Non-selective Binding, Vipr1 (gene 24875) (P30083 whole entry, looked up): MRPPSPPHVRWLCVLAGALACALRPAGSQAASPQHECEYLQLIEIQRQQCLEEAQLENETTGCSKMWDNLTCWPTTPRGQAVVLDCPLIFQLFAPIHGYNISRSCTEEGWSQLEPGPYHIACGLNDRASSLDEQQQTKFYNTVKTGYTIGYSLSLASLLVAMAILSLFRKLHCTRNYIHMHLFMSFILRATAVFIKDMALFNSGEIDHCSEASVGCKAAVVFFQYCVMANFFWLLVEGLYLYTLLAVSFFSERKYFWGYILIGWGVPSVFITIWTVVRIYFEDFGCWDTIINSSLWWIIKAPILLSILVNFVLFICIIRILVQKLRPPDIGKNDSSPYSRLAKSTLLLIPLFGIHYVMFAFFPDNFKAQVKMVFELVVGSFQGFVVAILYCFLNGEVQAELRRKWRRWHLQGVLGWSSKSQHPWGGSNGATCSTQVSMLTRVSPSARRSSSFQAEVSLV

The assay addresses rat Vasoactive Intestinal Peptide Receptor (VIP), Non-selective Binding, Vipr1 (gene 24875) (UniProt P30083). The assay can be described thus: NVS_GPCR_rVIP_NonSelective: NovaScreen (NVS) G Protein-Coupled Receptor Assay for rat Vasoactive Intestinal Peptide Receptor (VIP), Non-selective Binding. The method, then: NVS_GPCR_rVIP_NonSelective is a biochemical, single-readout assay that uses extracted gene-proteins from Rat forebrain membranes in a tissue-based cell-free assay. Measurements were taken 1 hour after chemical dosing in a 96-well plate.NVS_GPCR_rVIP_NonSelective is one of one assay component(s) measured or calculated from the NVS_GPCR_rVIP_NonSelective assay. It is designed to make measurements of radioligand binding, a form of binding reporter, as detected with scintillation counting signals by Filter-based radiodetection technology.Data from the assay component NVS_GPCR_rVIP_NonSelective was analyzed into 1 assay endpoint. This assay endpoint, NVS_GPCR_rVIP_NonSelective, was analyzed in the positive analysis fitting direction relative to DMSO as the negative control and baseline of activity. Using a type of binding reporter, loss-of-signal activity can be used to understand changes in the binding as they relate to the gene Vipr1. Furthermore, this assay endpoint can be referred to as a primary readout, because the performed assay has only produced 1 assay endpoint. To generalize the intended target to other relatable targets, this assay endpoint is annotated to the gpcr intended target family, where the subfamily is secretin receptor.
Binding assays used specific radioligands (tritiated, iodinated) with non-radioactive competitive displacement ligands in agonist or antagonist protocols (as indicated) and various reference compounds and inhibitors to titrate specific binding to receptors and transporters. Most enzyme assays (CYPs, kinases, phosphatases, proteases, HDACs) used recombinant protein and specific substrates (fluorescence mostly, some colorimetric and radioactive) and inhibitors, followed by a biochemical separation of substrate and product. All assays for the biochemical HTS were initially run in duplicate at a single concentration (10 uM for CYP450 assays and 25 uM for all others). Assay-chemical combinations meeting a pre-defined threshold (e.g., 30% inhibition and other criteria defined below) were then run in singleton concentration-response format with maximum concentration of 20 uM for CYPs and 50 uM for all others. Each assay was run with positive and negative controls, and concurrent controls on every plate. The follow-up (secondary) screen tested active chemical-pairs in concentration series, as well as a few additional assays not tested in the primary screen, some selected negative inactives, and several cases re-run in the concentration series for confirmatory purposes.
The AC50 is the midpoint of the concentration-response curve, whichever way the signal moves. As to `CCOC(=O)O[C@H](C)OC(=O)c1ccc2c(c1)cc(C(=O)NC1CCN(C(C)C)CC1)n2Cc1cc(-c2ccc(Cl)s2)on1`, the half-maximal activity concentration (AC50) was 23.6 µM (active).

With `NCc1cccc(C2CCN(C(=O)c3ccc(C#Cc4ccccc4F)o3)CC2)c1`, the compound was classed as inactive.

For `c1ccc(Nc2ccccc2)cc1`, the result was inactive.

As for `COCC(C)OCC(C)OCC(C)O` (stereo not given), the outcome was inactive.

On to `CCCCCCCCCC`, for which the compound was called inactive.

Regarding `CN(C)C(=O)C1(N2CCCCC2)CCN(CC[C@@]2(c3ccc(Cl)c(Cl)c3)CN(C(=O)c3ccccc3)CCO2)CC1`, the result was inactive.

Consider `O=C(NO)C1(NS(=O)(=O)c2ccc(Oc3ccc(F)cc3)cc2)CCOCC1`, for which the result was inactive.

As to `O=C(N[C@@H](c1ccccc1)[C@@H]1CCCCN1)c1cccc(C(F)(F)F)c1Cl`, the outcome was inactive.

Regarding `CC(C)(c1ccc(O)cc1)c1ccc(O)cc1`, the result was inactive.

With `CC(=O)NC1(c2cccc(F)c2)CCN(CC[C@@]2(c3ccc(Cl)c(Cl)c3)CN(c3ccccc3)C(=O)CO2)CC1`, the compound was called inactive.
